# Test results published in PubChem BioAssay.
# What was measured:
# [1] = test system: Human papillomavirus type 1a protein E7 (residues 44-93); assay: HPV1a E7 fragment binders on microarrays, primary screen, biochemical, small-molecule microarray, residues 44-93, 635 nm fluorescence (AID 1108); conditions: small-molecule microarray binding, fluorescence 635 nm; higher = more signal;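 also: E7 fragment applied at 1 µg/mL in TBST for 1 h at 4 C; score combines spot fluorescence with its signal to noise ratio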
# [2] = modulators of HCV replicon luciferase signal, primary screen, HCV replication inhibitor project, Huh7 cells, luciferase reporter (AID 1109); conditions: 48 h, higher = more signal;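 also: huh7 hepatoma cells harbouring a luciferase neomycin HCV replicon reporter; luciferase luminescence as measure of HCV replicon replication; test concentration not given here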
# [3] = target: Left-right determination factor 2 (Homo sapiens) (UniProt O00292); assay: LEFTY2 binders on small-molecule microarrays, primary screen, biochemical, small-molecule microarray, 635 nm fluorescence scan (AID 1110); conditions: LEFTY2 binding, higher = more signal
# Chain of Left-right determination factor 2 (Homo sapiens) (O00292 whole entry, looked up): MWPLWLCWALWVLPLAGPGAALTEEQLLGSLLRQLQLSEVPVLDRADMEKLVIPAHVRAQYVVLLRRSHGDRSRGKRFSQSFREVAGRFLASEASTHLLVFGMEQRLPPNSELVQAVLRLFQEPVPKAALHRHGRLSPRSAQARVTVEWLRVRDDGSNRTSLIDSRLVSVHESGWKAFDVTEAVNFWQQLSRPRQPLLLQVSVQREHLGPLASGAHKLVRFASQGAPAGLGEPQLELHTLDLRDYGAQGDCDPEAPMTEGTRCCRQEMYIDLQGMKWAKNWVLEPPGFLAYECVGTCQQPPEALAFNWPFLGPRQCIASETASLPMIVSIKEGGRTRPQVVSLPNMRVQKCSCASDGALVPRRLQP
# [4] = target: Calmodulin-1 (Homo sapiens) (UniProt P0DP23); assay: CALM1 binders on microarrays, EGTA buffer, profiling panel, biochemical, small-molecule microarray, Cy5-labelled CALM1 (AID 1111); conditions: Cy5-CALM1 binding fluorescence, higher = more signal;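 also: labelled calmodulin applied in Tris saline Tween buffer holding calcium plus EGTA and DTT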
# [5] = target: Calmodulin-1 (Homo sapiens) (UniProt P0DP23); assay: calcium-bound CALM1 binders on microarrays, profiling panel, artefact control for SMM control-protein annotation, biochemical, small-molecule microarray, Cy5-labelled CALM1, plus calcium (AID 1112); conditions: Cy5-CALM1 binding fluorescence, higher = more signal;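 also: score merges spot fluorescence with signal to noise from triplicate slides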
# [6] = small-molecule microarray binders of probe aWnt5a, primary screen, biochemical, biotinylated probe, 635/667 nm fluorescence (AID 1113); conditions: higher = more signal;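 also: score merges 667 nm fluorescence intensity with signal-to-noise per printed feature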
# [7] = small-molecule microarray binders of probe aShh, primary screen, biochemical, biotinylated probe, 635/667 nm fluorescence (AID 1114); conditions: higher = more signal;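 also: probe is biotin-labelled aShh protein from a stem cell growth factor screen; measures binding of labelled protein to compounds printed on the slide; score merges feature fluorescence at 667 nm with signal-to-noise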
# [8] = small-molecule microarray binders of probe aNog, primary screen, biochemical, biotinylated probe, 635/667 nm fluorescence (AID 1115); conditions: higher = more signal;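 also: probe is biotinylated aNog protein used at 0.15 µg/mL for 1 h at 4 C; z-score combines 667 nm fluorescence of each spot with its signal to noise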
# [9] = target: Torsin-1A-interacting protein 1 (Homo sapiens) (UniProt Q5JTV8); assay: LAP1 binders from COS7 cell lysate, primary screen, small-molecule microarray, 635/667 nm fluorescence (AID 1116); conditions: COS7-hLAP1 lysate binding, 635 nm fluorescence, higher = more signal
# Chain of Torsin-1A-interacting protein 1 (Homo sapiens) (Q5JTV8 whole entry, looked up): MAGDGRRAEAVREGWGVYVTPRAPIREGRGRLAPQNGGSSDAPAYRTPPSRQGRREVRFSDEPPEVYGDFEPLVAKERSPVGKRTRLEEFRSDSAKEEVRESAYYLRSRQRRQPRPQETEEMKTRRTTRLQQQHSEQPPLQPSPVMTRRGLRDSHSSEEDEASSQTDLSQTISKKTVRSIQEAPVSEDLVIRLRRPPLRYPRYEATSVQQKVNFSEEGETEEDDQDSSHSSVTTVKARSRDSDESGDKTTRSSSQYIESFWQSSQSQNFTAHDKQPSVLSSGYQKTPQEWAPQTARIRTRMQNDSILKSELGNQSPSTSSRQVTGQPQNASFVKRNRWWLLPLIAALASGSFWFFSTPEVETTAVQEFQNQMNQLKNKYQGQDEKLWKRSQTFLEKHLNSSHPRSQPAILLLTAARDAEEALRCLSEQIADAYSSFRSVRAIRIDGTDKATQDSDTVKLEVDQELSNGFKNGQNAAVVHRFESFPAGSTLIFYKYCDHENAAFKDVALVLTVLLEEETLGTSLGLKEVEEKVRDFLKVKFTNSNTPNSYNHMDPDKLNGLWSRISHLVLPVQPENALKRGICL
# [10] = target: Alpha-bungarotoxin (Bungarus multicinctus) (UniProt P60615); assay: alpha-bungarotoxin binders on microarray, profiling panel, artefact control for SMM control protein annotation, biochemical, small-molecule microarray, Alexa647 label, 635/667 nm fluorescence (AID 1117); conditions: alpha-BTX-A647 binding fluorescence, higher = more signal
# Chain of Alpha-bungarotoxin (Bungarus multicinctus) (P60615 whole entry, looked up): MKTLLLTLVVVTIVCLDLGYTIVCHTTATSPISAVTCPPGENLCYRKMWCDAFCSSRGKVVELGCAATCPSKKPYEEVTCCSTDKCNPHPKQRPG
Compound,composite z-score [1],z-score [2],composite z-score [3],composite z-score [4],composite z-score [5],composite z-score [6],composite z-score [7],composite z-score [8],composite z-score [9],composite z-score [10]
O=C1C2C=CC(C(O)c3ccccn3)N(Nc3ccccc3F)C2C(=O)N1c1ccccc1 (stereo not given),0.642,0.426,0.0355,-0.116,-0.332,-0.0685,0.0278,-0.216,0.0065,0.231
COc1cc(CO)cc(I)c1O[C@H]1C=C(C(=O)NCCO)C[C@@H](N(CCc2cccc(F)c2)C(=O)CCC2CCCC2)[C@@H]1O,1.43,-4.65,0.195,2.15,2.16,0.277,0.0952,-0.144,2.99,-0.242
COc1ccc(C#Cc2ccc3c(c2)[C@]2(C(=O)N3)[C@H](C(=O)N3CCN(c4ncccn4)CC3)[C@H]3C(=O)O[C@H](c4ccccc4)[C@H](c4ccccc4)N3[C@@H]2c2ccc(O)cc2)cc1,1.4,-1.73,0.169,1.23,0.0193,0.115,0.315,-0.406,0.399,0.531
CCN(CC)c1ccc(N2CC=CC34O[C@@H]5C=CCCOC(=O)C5[C@H]3C(=O)N(CCCO)[C@@H]4C2=O)cc1 (stereo not given in full),-0.591,0.0997,0.0606,-0.409,-0.977,-0.176,-0.294,-0.288,-0.273,-1.17
O=C1OCCC/C=C\[C@H]2OC34C=CCN(Cn5nnc6ccccc65)C(=O)[C@H]3N(CCCO)C(=O)[C@@H]4C12 (stereo not given in full),0.692,-1.01,-2,-0.44,0.458,-0.191,0.0952,0.574,2.11,-1.75
CC(C)[C@H]1COC(=O)N1C(=O)[C@H]1[C@@H](c2ccccc2)N(c2ccccc2)O[C@@H]1C,0.359,-0.383,0.729,0.35,-0.434,-0.1,-0.206,0.0373,0.15,0.107
C=CC[C@]1(C(=O)NCCN2CCOCC2)N=C(c2ccc(OCCCO)cc2)O[C@H]1c1ccccc1N=[N+]=[N-],1.01,-0.44,0.26,1.34,-0.0083,0.048,-0.155,1.39,1.36,1.3
COC(=O)[C@@]1(Cc2ccc(F)cc2)[C@H]2c3cc(C(=O)N(C)C)n(CCCNc4ccc(C(F)(F)F)cc4Cl)c3C[C@H]2CN1C(=O)c1ccccc1,1.4,-2.38,-0.385,2.36,1.31,0.284,0.391,1.53,1.37,1.85
COc1ccc([Si](C)(C)[C@H]2[C@H](CC(=O)N(CCO)Cc3ccccc3)O[C@@]3(C(=O)N(Cc4cccc(N5C(=O)c6cccc7cccc5c67)c4)c4ccccc43)[C@@H]2C)cc1,0.9,-4.25,0.45,0.847,-0.0174,-0.107,-0.165,0.0857,0.389,0.942
C=CC[C@]1(C(=O)O)N=C(c2ccc(OCCCO)cc2)O[C@H]1c1ccccc1CN=[N+]=[N-],-0.907,-0.439,-0.46,0.371,0.939,-0.0977,-0.0209,-0.0554,0.371,-0.445
COC(=O)[C@@]1(Cc2ccc(OC)cc2)[C@H]2c3cc(C(=O)N4CCCC4)n(CCc4ccccn4)c3C[C@H]2CN1C(=O)c1ccccc1,-0.091,-0.216,-0.694,1.34,0.61,0.164,1.23,1.22,0.432,0.329
COC(=O)[C@@]1(Cc2ccc(OC)cc2)[C@H]2c3cc(C(=O)N(C)C)n(CCSCCO)c3C[C@H]2CN1C(=O)c1ccccc1,1.39,-1.41,-0.675,2.02,0.954,0.149,0.234,-0.553,0.904,0.569
COC(=O)c1c(CC[C@@H](CO)NC(=O)Nc2ncn[nH]2)oc(C(=O)Cc2ccccc2)c1C(=O)OC,0.693,0.0922,0.506,0.0262,-0.828,-0.243,0.158,-0.0144,-0.0045,0.924
CN1C(=O)C2C=CC(C(O)C3=C[C@H]4C[C@@H](C3)C4(C)C)N(Nc3ccc([N+](=O)[O-])cc3[N+](=O)[O-])C2C1=O (stereo not given in full),1.41,-0.474,0.258,1.72,0.616,0.0194,0.223,0.836,0.975,1.51
C=CCN1Cc2ccccc2C[C@]2(N=C(c3ccc(OCCCO)cc3)O[C@@H]2c2ccccc2)C1=O,1.18,-2.51,0.915,0.054,-0.83,-0.006,-0.0119,0.838,2.68,1.03
Cc1ccc(S[C@]2(C(=O)NCCCN(C)C)CC(=O)N(C(C)C)[C@@H]2c2ccc(CO)cc2I)cc1,-0.257,-2.53,-0.829,0.314,0.344,-0.0748,-0.0035,-0.487,0.309,0.397
CCCCCCCCCCC(O)C1C=CC2C(=O)N(c3ccccc3)C(=O)C2N1Nc1ccc([N+](=O)[O-])cc1 (stereo not given),1.41,-2.47,-0.193,1.01,0.496,-0.0263,-0.0146,1.1,-0.105,1
